The record followed here is PubChem BioAssay (NCI).

This is part of a sample that, as a whole, favours compounds with a hit. Of some 79,000 tested, about 15% had one in any assay. Calls of active or inactive are those of the source. No stated cut-off is given here; in the data, active means growth inhibition above about 70%; inactive means the rest.

One assay can be described thus: NCI Yeast Anticancer Drug Screen. Data for the bub3 strain (AID 167). The note with it: S. cerevisiae bub3 mutant strain, at 50.0 µM, hits give high values. Put shortly:
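Part of a panel of yeast mutants defective in DNA damage repair or cell cycle regulation. Each strain is grown with compound, and inhibition is calculated relative to solvent-treated cultures.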
For `CC1(C)C/C(=C\c2cccc(Cl)c2)C(=O)c2ccccc21`, the growth inhibition was -5.65% (inactive).

On to `Cc1ccc(C)c(NC(=O)C2C(=O)C(=O)N(c3cc(C)ccc3C)C2=O)c1` (stereo not given), for which the growth inhibition is -0.95% (inactive).

For `Cn1c(=O)c2c(nc(Cl)n2C)n(C)c1=O`, the growth inhibition was -7.65% (inactive).

In the case of `CCOC(=O)COc1ccc(C)c2c1C(=O)CC2`, the growth inhibition is -19.1% (inactive).

As for `CCOc1ccc(NC(=O)CC2SC(=Nc3ccc(C)cc3C)NC2=O)cc1` (stereo not given), the growth inhibition is 39.4% (inactive).

As to `CCC(O)C1CCCCC1O` (stereo not given), the growth inhibition was 15.2% (inactive).

In the case of `Cc1ccc(C(=O)OC[C@H]2CC[C@@H](n3cc(N(C)C4CCCCC4)c(=O)[nH]c3=O)O2)cc1`, the growth inhibition was -2.15% (inactive).

On to `CN(CC(=O)NC(=O)c1ccccc1)Cc1ccccc1`, for which the growth inhibition is 3.55% (inactive).

With `Cc1ccc([N+](=O)[O-])cc1S(=O)(=O)O`, the growth inhibition was 20% (inactive).

Consider `CCN(CC)CCCNc1ccc2ncn3c4ccc(O)cc4c(=O)c1c23`, for which the growth inhibition was -27.8% (inactive).

As to `CCOc1ccc2c(N=[N+]=[N-])cc(C)nc2c1`, the growth inhibition is 5.3% (inactive).

In the case of `O=C(NCCNCCO)N/N=C/c1ccccc1`, the growth inhibition is -39% (inactive).

In the case of `S=c1ncnc2cc3[nH][nH]cc3cc12`, the growth inhibition was -7.95% (inactive).

For the compound `c1ccc(Cn2nnc(-c3ccccc3)n2)cc1`, the growth inhibition was 32.9% (inactive).

For `COc1ccc(S(=O)(=O)N/N=C/c2cc(I)cc([N+](=O)[O-])c2O)cc1`, the growth inhibition was -3.85% (inactive).

For `COc1ccc(/C=N/NC(=O)C(=O)Nc2ccc(Cl)c([N+](=O)[O-])c2)cc1OC`, the growth inhibition is -4.1% (inactive).

For the compound `O=C1OC(=O)c2c(Cl)c(Cl)c(Cl)c(Cl)c21`, the growth inhibition is -6.25% (inactive).

In the case of `CC(=O)OCC1OC(n2c(O)c(/C=C3\C=Nc4ccccc43)sc2=S)C(OC(C)=O)C(OC(C)=O)C1OC(C)=O` (stereo not given), the growth inhibition is -3.5% (inactive).

In the case of `O=C(Oc1ccccc1Cl)C1=C(C(=O)Oc2ccccc2Cl)CCC1`, the growth inhibition is 4.55% (inactive).

In the case of `O=C(O)c1ccccc1C(=O)NCc1ccc(Cl)cc1Cl`, the growth inhibition is 19.9% (inactive).

On to `CN1CCN(CC2C3CCC(C3)C2O)CC1` (stereo not given), for which the growth inhibition was -4.7% (inactive).

On to `COC(=O)/C=C/C(=O)OC`, for which the growth inhibition is 9.45% (inactive).

Consider `Cc1sc2c(c1C)/C(=N\O)c1cccn1-2`, for which the growth inhibition is 14.4% (inactive).

For `CCC1CCC(CC)C1OC(C)=O` (stereo not given), the growth inhibition is -28.7% (inactive).

In the case of `COC(=O)C1(C(=O)OC)OC(c2ccc(OC)cc2)[C@H]2C(=O)N(C)C(=O)[C@H]21` (stereo not given in full), the growth inhibition was 10.2% (inactive).

Consider `C=C(C(=O)NC1CCCCC1)c1ccccc1`, for which the growth inhibition was 8.25% (inactive).

For the compound `ClCCCOC1CCCCO1` (stereo not given), the growth inhibition was -7.6% (inactive).

For `NC(=O)N/N=C(/Cl)C(=O)NNC(N)=O`, the growth inhibition was -0.95% (inactive).

For `Cc1ccc(C(=O)c2ccccc2C(=O)O)cc1C(=O)O`, the growth inhibition is 10.2% (inactive).

In the case of `CC/C(=C/c1cccc([N+](=O)[O-])c1)C(=O)O`, the growth inhibition is -13.7% (inactive).

With `CC(NNC(=S)N1CCCCCC1)c1cccc[n+]1[O-]` (stereo not given), the growth inhibition was 14.3% (inactive).

`O=c1[nH]c(C(F)(F)F)c(CCc2ccccc2)c(=O)[nH]1`: the growth inhibition was 36.3% (inactive).

As to `CC[N+](C)(CC)CC[N+]1(C)CCCCCCC1`, the growth inhibition was 10.4% (inactive).

For `O=C1c2cccc3cc([N+](=O)[O-])cc(c23)C(=O)N1CC1CCCO1` (stereo not given), the growth inhibition was 26.1% (inactive).

For the compound `C=C1CC[C@H]2C(C)=CC[C@@H]3[C@H](OC(=O)[C@H]3COC)[C@@H]12`, the growth inhibition was -18.6% (inactive).

For the compound `CCOC(=O)c1ccc(-c2ccccc2)cc1`, the growth inhibition was -12.2% (inactive).

Regarding `O=c1oc2cc(O)ccc2cc1-c1nc2ccccc2o1`, the growth inhibition was 2.75% (inactive).

Take `CCOC(=O)Cc1cccnc1`: the growth inhibition was -12.2% (inactive).

Regarding `Cc1c(C(=O)O)n2cnnc2c2ccccc12`, the growth inhibition is -15.8% (inactive).

On to `O=C(/C=C\c1ccco1)NC(=O)NC(=O)N1CCCCC1`, for which the growth inhibition is -9.15% (inactive).

The nature of the next assay: NCI Yeast Anticancer Drug Screen. Data for the mlh1 rad18 strain (AID 175). The note with it: S. cerevisiae mlh1 rad18 strain growth inhibition; at 50.0 µM; hits give high values. Put shortly: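 Cells of a genetically altered yeast strain, deficient in DNA damage repair, were treated with compound. Their growth was then compared with that of vehicle-treated cultures to give inhibition.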
Take `CC1(C)C/C(=C\c2cccc(Cl)c2)C(=O)c2ccccc21`: the growth inhibition is 7.4% (inactive).

In the case of `Cc1ccc(C)c(NC(=O)C2C(=O)C(=O)N(c3cc(C)ccc3C)C2=O)c1` (stereo not given), the growth inhibition is 10.7% (inactive).

Regarding `Cn1c(=O)c2c(nc(Cl)n2C)n(C)c1=O`, the growth inhibition was 28.9% (inactive).

`CCOC(=O)COc1ccc(C)c2c1C(=O)CC2`: the growth inhibition was -9.9% (inactive).

For the compound `CCOc1ccc(NC(=O)CC2SC(=Nc3ccc(C)cc3C)NC2=O)cc1` (stereo not given), the growth inhibition is 28.8% (inactive).

For the compound `CCC(O)C1CCCCC1O` (stereo not given), the growth inhibition was 2.45% (inactive).

For `Cc1ccc(C(=O)OC[C@H]2CC[C@@H](n3cc(N(C)C4CCCCC4)c(=O)[nH]c3=O)O2)cc1`, the growth inhibition is 31.8% (inactive).

Take `CN(CC(=O)NC(=O)c1ccccc1)Cc1ccccc1`: the growth inhibition is -7.8% (inactive).

Take `Cc1ccc([N+](=O)[O-])cc1S(=O)(=O)O`: the growth inhibition was 2.45% (inactive).

Take `CCN(CC)CCCNc1ccc2ncn3c4ccc(O)cc4c(=O)c1c23`: the growth inhibition was -6.65% (inactive).

As for `CCOc1ccc2c(N=[N+]=[N-])cc(C)nc2c1`, the growth inhibition is 5.45% (inactive).

Consider `O=C(NCCNCCO)N/N=C/c1ccccc1`, for which the growth inhibition was -0.65% (inactive).

For the compound `S=c1ncnc2cc3[nH][nH]cc3cc12`, the growth inhibition was -2.25% (inactive).

For `c1ccc(Cn2nnc(-c3ccccc3)n2)cc1`, the growth inhibition is 18.4% (inactive).

For the compound `COc1ccc(S(=O)(=O)N/N=C/c2cc(I)cc([N+](=O)[O-])c2O)cc1`, the growth inhibition was 2.5% (inactive).

In the case of `COc1ccc(/C=N/NC(=O)C(=O)Nc2ccc(Cl)c([N+](=O)[O-])c2)cc1OC`, the growth inhibition was -6.4% (inactive).

As for `O=C1OC(=O)c2c(Cl)c(Cl)c(Cl)c(Cl)c21`, the growth inhibition was 2.5% (inactive).

Turning to `CC(=O)OCC1OC(n2c(O)c(/C=C3\C=Nc4ccccc43)sc2=S)C(OC(C)=O)C(OC(C)=O)C1OC(C)=O` (stereo not given), the growth inhibition is 4.9% (inactive).

On to `O=C(Oc1ccccc1Cl)C1=C(C(=O)Oc2ccccc2Cl)CCC1`, for which the growth inhibition was 9.75% (inactive).

With `O=C(O)c1ccccc1C(=O)NCc1ccc(Cl)cc1Cl`, the growth inhibition is 38.8% (inactive).

For the compound `CN1CCN(CC2C3CCC(C3)C2O)CC1` (stereo not given), the growth inhibition is -0.6% (inactive).

Take `COC(=O)/C=C/C(=O)OC`: the growth inhibition was 6.6% (inactive).

Regarding `Cc1sc2c(c1C)/C(=N\O)c1cccn1-2`, the growth inhibition is -11.6% (inactive).

Regarding `CCC1CCC(CC)C1OC(C)=O` (stereo not given), the growth inhibition was -21.6% (inactive).

As to `COC(=O)C1(C(=O)OC)OC(c2ccc(OC)cc2)[C@H]2C(=O)N(C)C(=O)[C@H]21` (stereo not given in full), the growth inhibition was 15.3% (inactive).

As for `C=C(C(=O)NC1CCCCC1)c1ccccc1`, the growth inhibition was 0% (inactive).

Take `ClCCCOC1CCCCO1` (stereo not given): the growth inhibition was 1.4% (inactive).

On to `NC(=O)N/N=C(/Cl)C(=O)NNC(N)=O`, for which the growth inhibition is -27.1% (inactive).

Take `Cc1ccc(C(=O)c2ccccc2C(=O)O)cc1C(=O)O`: the growth inhibition was -7.05% (inactive).

Consider `CC/C(=C/c1cccc([N+](=O)[O-])c1)C(=O)O`, for which the growth inhibition is -0.2% (inactive).

Take `CC(NNC(=S)N1CCCCCC1)c1cccc[n+]1[O-]` (stereo not given): the growth inhibition is 33.6% (inactive).

With `O=c1[nH]c(C(F)(F)F)c(CCc2ccccc2)c(=O)[nH]1`, the growth inhibition was 29.8% (inactive).

For the compound `CC[N+](C)(CC)CC[N+]1(C)CCCCCCC1`, the growth inhibition is 15.6% (inactive).

In the case of `O=C1c2cccc3cc([N+](=O)[O-])cc(c23)C(=O)N1CC1CCCO1` (stereo not given), the growth inhibition was 3.15% (inactive).

For `C=C1CC[C@H]2C(C)=CC[C@@H]3[C@H](OC(=O)[C@H]3COC)[C@@H]12`, the growth inhibition was -11.4% (inactive).

With `CCOC(=O)c1ccc(-c2ccccc2)cc1`, the growth inhibition was -15.3% (inactive).

Regarding `O=c1oc2cc(O)ccc2cc1-c1nc2ccccc2o1`, the growth inhibition was -4.1% (inactive).

With `CCOC(=O)Cc1cccnc1`, the growth inhibition was -3.4% (inactive).

With `Cc1c(C(=O)O)n2cnnc2c2ccccc12`, the growth inhibition is 1.5% (inactive).

On to `O=C(/C=C\c1ccco1)NC(=O)NC(=O)N1CCCCC1`, for which the growth inhibition is 4.7% (inactive).
